Active and inactive are the calls of the source. How the source made its calls: active means hit-call score of the fitted dose curve at least 0.9, where 1 is the maximum; inactive means score below 0.9.
Columns and labels:
[1] = ATG_CRE_CIS: Attagene CIS-FACTORIAL HepG2 Assay for human cAMP Responsive Element (CRE) binding protein 3 (AID 2282926); settings: HepG2 CRE cis-reporter, Attagene multiplexed mRNA; actives raise or lower the signal
How it was run: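 HepG2 cells transiently transfected with a multiplexed reporter library (CRE-driven unit among them) were dosed for 24 h. Reporter mRNA was quantified by RT-PCR, fluorescent labelling, HpaI digestion and capillary electrophoresis, with bidirectional fitting against DMSO baseline.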

[2] = biological target: CCAAT/enhancer-binding protein beta (Homo sapiens) (UniProt P17676); experiment: ATG_C_EBP_CIS: Attagene CIS-FACTORIAL HepG2 Assay for human CCAAT/Enhancer Binding Protein (C/EBP) beta (AID 2282927); settings: HepG2 Attagene cis-factorial transcription factor reporter; actives raise or lower the signal
Chain of CCAAT/enhancer-binding protein beta (Homo sapiens) (P17676 whole entry, looked up): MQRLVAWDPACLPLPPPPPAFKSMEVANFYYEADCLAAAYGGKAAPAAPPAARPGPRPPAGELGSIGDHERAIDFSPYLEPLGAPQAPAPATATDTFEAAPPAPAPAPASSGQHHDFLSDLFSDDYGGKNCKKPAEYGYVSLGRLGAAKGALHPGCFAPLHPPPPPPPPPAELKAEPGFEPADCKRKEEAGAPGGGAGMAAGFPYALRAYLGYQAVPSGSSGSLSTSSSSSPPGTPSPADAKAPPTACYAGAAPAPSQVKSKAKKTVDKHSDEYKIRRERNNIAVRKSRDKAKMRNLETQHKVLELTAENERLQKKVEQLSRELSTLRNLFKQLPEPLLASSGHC
How it was run: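 Endogenous transcription factor activity in human liver HepG2 cells is inferred from induction of a CEBPB-linked reporter mRNA. Exposure lasts 24 h; activity is fitted in both directions relative to DMSO.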

[3] = ATG_CMV_CIS: Attagene CIS-FACTORIAL HepG2 Assay for human CMV (Internal Marker) (AID 2282928); settings: HepG2 CMV promoter reporter, transcription factor profiling; actives raise or lower the signal;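 further: endpoint acts as a background internal control marker rather than a target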
How it was run: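 Cell system: HepG2, transiently transfected multiple reporter units under cis promoters. Exposure: 24 h. Detection: RT-PCR, FAM labeling, HpaI digestion, capillary electrophoresis. Analysis: bidirectional, DMSO baseline.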

[4] = ATG_DR4_LXR_CIS: Attagene CIS-FACTORIAL HepG2 Assay for human Liver X Receptor (LXR), DR4 submotif (AID 2282929); settings: HepG2 Attagene DR4 cis-reporter, mRNA transcription; actives raise or lower the signal
How it was run: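 HepG2, transient MRTU transfection, cis-element (DR4) promoter; 24 h compound exposure; total RNA → oligo(dT) RT → PCR → 6-FAM primer extension → HpaI cut → CE. Gain/loss vs DMSO, bidirectional fit.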

[5] = biological target: Aryl hydrocarbon receptor (Homo sapiens) (UniProt P35869); experiment: ATG_Ahr_CIS: Attagene CIS-FACTORIAL HepG2 Assay for human Aryl Hydrocarbon Receptor (Ahr) (AID 2282930); settings: HepG2 AhR cis-factorial reporter transcription; actives raise or lower the signal
Chain of Aryl hydrocarbon receptor (Homo sapiens) (P35869 whole entry, looked up): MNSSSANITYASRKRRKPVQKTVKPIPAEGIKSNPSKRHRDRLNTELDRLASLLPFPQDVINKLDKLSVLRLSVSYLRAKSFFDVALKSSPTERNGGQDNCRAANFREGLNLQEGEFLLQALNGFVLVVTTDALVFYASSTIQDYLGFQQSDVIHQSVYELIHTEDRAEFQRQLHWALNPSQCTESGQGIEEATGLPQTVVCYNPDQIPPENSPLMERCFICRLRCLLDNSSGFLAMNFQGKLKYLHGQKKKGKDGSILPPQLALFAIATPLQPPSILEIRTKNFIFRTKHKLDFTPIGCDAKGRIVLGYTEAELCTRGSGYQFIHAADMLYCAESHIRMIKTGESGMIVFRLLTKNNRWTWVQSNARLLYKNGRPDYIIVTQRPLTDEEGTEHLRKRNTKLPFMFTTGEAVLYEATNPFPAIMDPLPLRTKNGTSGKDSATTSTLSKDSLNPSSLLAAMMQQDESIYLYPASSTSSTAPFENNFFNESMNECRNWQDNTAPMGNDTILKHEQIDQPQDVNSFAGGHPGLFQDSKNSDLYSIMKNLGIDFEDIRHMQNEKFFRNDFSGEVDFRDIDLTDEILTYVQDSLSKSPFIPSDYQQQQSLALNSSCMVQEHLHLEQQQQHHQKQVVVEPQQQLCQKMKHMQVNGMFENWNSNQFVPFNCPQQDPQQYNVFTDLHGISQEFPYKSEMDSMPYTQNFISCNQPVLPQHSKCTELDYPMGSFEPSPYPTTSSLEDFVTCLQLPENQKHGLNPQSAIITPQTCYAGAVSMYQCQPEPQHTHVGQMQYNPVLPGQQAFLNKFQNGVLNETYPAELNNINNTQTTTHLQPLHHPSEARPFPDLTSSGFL
How it was run: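 Transient MRTU transfection of HepG2 → 24 h compound exposure → total RNA, oligo(dT) RT → PCR, 6-FAM extension, HpaI cut → CE fluorescence. DMSO = baseline; bidirectional curve fit.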

[6] = ATG_AP_1_CIS: Attagene CIS-FACTORIAL HepG2 Assay for human Activator Protein 1 (AP-1) (AID 2282931); settings: HepG2 Attagene cis-factorial AP-1 reporter mRNA; actives raise or lower the signal
How it was run: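 Transient MRTU transfection of HepG2 → 24 h chemical treatment → RNA isolation, RT-PCR, 6-FAM labelling, HpaI digest → capillary electrophoresis. Fit: bidirectional, DMSO negative control.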

[7] = ATG_AP_2_CIS: Attagene CIS-FACTORIAL HepG2 Assay for human Activator Protein 2 (AP-2) (AID 2282932); settings: HepG2 AP-2 cis-reporter, Attagene transcription factor profiling; actives raise or lower the signal
How it was run: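 HepG2, transient MRTU transfection, cis-regulated reporters; 24 h compound exposure; RNA isolated, RT-PCR, 6-FAM labelling, HpaI digest, CE fluorescence. DMSO = negative control/baseline, bidirectional fit.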

[8] = ATG_BRE_CIS: Attagene CIS-FACTORIAL HepG2 Assay for human Bone Morphogenetic Protein (BMP) Response Element (BRE) (AID 2282933); settings: HepG2 BMP response element reporter, Attagene transcription factor profiling; actives raise or lower the signal
How it was run: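 Transient MRTU transfection of human HepG2 liver cells; 24 h compound treatment; total RNA isolated, reverse-transcribed, PCR-amplified, 6-FAM labelled, HpaI-cut, capillary electrophoresis. DMSO = negative control/baseline, bidirectional fit.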

[9] = biological target: Retinoic acid receptor alpha (Homo sapiens) (UniProt P10276); experiment: ATG_DR5_RAR_CIS: Attagene CIS-FACTORIAL HepG2 Assay for human Retinoic Acid Receptor Alpha (RARE), DR5 submotif (AID 2282934); settings: HepG2 Attagene cis-factorial RARE DR5 reporter, mRNA; actives raise or lower the signal
Chain of Retinoic acid receptor alpha (Homo sapiens) (P10276 whole entry, looked up): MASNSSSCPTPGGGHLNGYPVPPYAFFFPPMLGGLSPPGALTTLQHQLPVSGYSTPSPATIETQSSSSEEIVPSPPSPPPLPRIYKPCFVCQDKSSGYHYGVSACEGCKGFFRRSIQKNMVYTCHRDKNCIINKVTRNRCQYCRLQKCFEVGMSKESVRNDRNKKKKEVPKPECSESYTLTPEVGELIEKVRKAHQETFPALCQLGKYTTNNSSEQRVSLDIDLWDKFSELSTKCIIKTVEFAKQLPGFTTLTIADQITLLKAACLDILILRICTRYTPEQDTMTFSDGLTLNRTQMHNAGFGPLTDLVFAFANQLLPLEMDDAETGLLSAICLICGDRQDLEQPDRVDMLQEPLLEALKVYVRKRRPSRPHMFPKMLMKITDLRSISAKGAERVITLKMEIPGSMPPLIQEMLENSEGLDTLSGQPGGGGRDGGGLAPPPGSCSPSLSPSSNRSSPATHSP
How it was run: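 Transient MRTU transfection of HepG2; 24 h compound treatment; TriZol RNA, oligo(dT) RT, PCR, FAM labelling, capillary electrophoresis. Bidirectional fit vs DMSO. Endogenous TF activity at DR5 RARE.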

[10] = biological target: Transcription factor E2F1 (Homo sapiens) (UniProt Q01094); experiment: ATG_E2F_CIS: Attagene CIS-FACTORIAL HepG2 Assay for human E2F Transcription Factor 1 (AID 2282935); settings: HepG2 Attagene cis-reporter, E2F reporter RNA transcripts; actives raise or lower the signal
Chain of Transcription factor E2F1 (Homo sapiens) (Q01094 whole entry, looked up): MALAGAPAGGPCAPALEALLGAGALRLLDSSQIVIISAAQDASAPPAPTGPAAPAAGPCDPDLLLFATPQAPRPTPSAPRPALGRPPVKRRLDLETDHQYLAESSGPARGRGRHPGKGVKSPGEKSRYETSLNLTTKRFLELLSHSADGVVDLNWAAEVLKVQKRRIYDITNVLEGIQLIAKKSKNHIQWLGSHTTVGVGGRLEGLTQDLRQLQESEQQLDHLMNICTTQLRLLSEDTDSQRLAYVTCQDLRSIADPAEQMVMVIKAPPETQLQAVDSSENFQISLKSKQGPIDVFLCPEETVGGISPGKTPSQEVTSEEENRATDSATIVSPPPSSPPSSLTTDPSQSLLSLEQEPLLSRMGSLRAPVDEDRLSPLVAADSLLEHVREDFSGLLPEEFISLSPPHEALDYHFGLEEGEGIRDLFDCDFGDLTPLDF
How it was run: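 Cis-element reporter mRNA induction in transiently transfected HepG2, 24 h exposure. Activity fitted in both directions relative to DMSO negative control.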

Measured: AC50

CCN(CC#N)c1cccc(C)c1
inactive: [1] | [2] | [3] | [4] | [5] | [6] | [7] | [8] | [9] | [10]

CO[Si](CCC1CCC2OC2C1)(OC)OC (stereo not given)
inactive: [1] | [2] | [3] | [4] | [5] | [6] | [7] | [8] | [9] | [10]

CC(=O)[C@H]1[C@H](C#N)C[C@H]2[C@@H]3CC=C4C[C@@H](O)CC[C@]4(C)[C@H]3CC[C@@]21C
inactive: [1] | [2] | [3] | [4] | [5] | [6] | [7] | [8] | [9] | [10]

Nc1nc2ccccc2[nH]1
inactive: [1] | [2] | [3] | [4] | [6] | [7] | [8] | [9] | [10]
active: [5] 28.6 µM

O=c1[nH]c(=O)c2[nH]c(=O)[nH]c2[nH]1
inactive: [1] | [2] | [3] | [4] | [5] | [6] | [7] | [8] | [9] | [10]

CCCCCCCCCCCCCCCCCC#N
inactive: [1] | [2] | [3] | [4] | [5] | [6] | [7] | [8] | [9] | [10]

O=C(Nc1ccccc1)c1ccccc1O
active: [2] 53.4 µM | [5] 19.1 µM | [6] 27 µM | [8] 30.7 µM
inactive: [1] | [3] | [4] | [7] | [9] | [10]

CC(C)c1ccc(C=O)cc1
inactive: [1] | [2] | [3] | [4] | [5] | [6] | [7] | [8] | [9] | [10]

CC(C)(C)C1CCCCC1=O (stereo not given)
inactive: [1] | [2] | [3] | [4] | [5] | [6] | [7] | [8] | [9] | [10]

CC(C)=CCC/C(C)=C\C#N
inactive: [1] | [2] | [3] | [4] | [5] | [6] | [7] | [8] | [9] | [10]

Nc1ncn([C@@H]2O[C@H](CO)[C@@H](O)[C@H]2O)c(=O)n1
inactive: [3] | [4] | [5] | [6] | [7] | [8] | [9] | [10]
active: [1] 9.4 µM | [2] 15.4 µM

C/C=C\C/C=C/CCCCCCCCOC(C)=O
inactive: [1] | [2] | [3] | [5] | [7] | [9] | [10]
active: [4] 122 µM | [6] 134 µM | [8] 67.9 µM

CCCCCCCCc1ccc(Nc2ccc(CCCCCCCC)cc2)cc1
inactive: [1] | [2] | [3] | [4] | [5] | [6] | [7] | [8] | [9] | [10]

C[C@]12C=CC(=O)C=C1CC[C@@H]1[C@@H]2[C@@H](O)C[C@@]2(C)[C@H]1CC[C@]2(O)C(=O)CO
inactive: [1] | [2] | [3] | [4] | [5] | [6] | [7] | [8] | [9] | [10]

CC(C)C(=O)C(C)C
inactive: [2] | [3] | [4] | [5] | [7] | [8] | [9] | [10]
active: [1] 36.9 µM | [6] 66.5 µM

OC1CCCC1
inactive: [1] | [2] | [3] | [4] | [5] | [6] | [7] | [8] | [9] | [10]

C=CC(=O)OCCOC(=O)C=C
inactive: [1] | [2] | [5] | [8] | [9] | [10]
active: [3] 27.2 µM | [4] 27.4 µM | [6] 126 µM | [7] 27.2 µM

O=C(O)C(c1ccc(Cl)cc1)c1ccc(Cl)cc1
inactive: [1] | [2] | [3] | [4] | [5] | [6] | [7] | [8] | [9] | [10]

Cc1ccc(C(C)(C)C)cc1
inactive: [1] | [2] | [3] | [4] | [5] | [6] | [7] | [8] | [9] | [10]

C=CCCCCCCCCC(=O)OCCCC
inactive: [1] | [2] | [3] | [4] | [5] | [6] | [7] | [8] | [9] | [10]

CCN(Cc1cccc(S(=O)(=O)O)c1)c1ccc(C(=C2C=CC(=[N+](CC)Cc3cccc(S(=O)(=O)[O-])c3)C=C2)c2ccccc2)cc1
inactive: [1] | [2] | [3] | [4] | [6] | [7] | [8] | [9] | [10]
active: [5] 51.2 µM

C=C(C)C(=O)OCCO
inactive: [1] | [2] | [3] | [4] | [5] | [6] | [7] | [8] | [9] | [10]

C1=CCCC1
inactive: [1] | [2] | [3] | [4] | [5] | [6] | [7] | [8] | [9] | [10]

C[C@]12CCC(=O)C=C1CC[C@@H]1[C@@H]2C(=O)C[C@@]2(C)[C@H]1CC[C@]2(O)C(=O)CO
inactive: [1] | [2] | [3] | [4] | [5] | [6] | [7] | [8] | [9] | [10]

N#CCc1ccc(Cl)cc1Cl
inactive: [1] | [2] | [3] | [4] | [6] | [7] | [8] | [9] | [10]
active: [5] 18.6 µM

CN(C)CCCN(C)C
inactive: [1] | [2] | [3] | [4] | [5] | [6] | [7] | [8] | [9] | [10]

CCCCCCCCCCOC(C)=O
inactive: [1] | [2] | [3] | [4] | [5] | [6] | [7] | [8] | [9] | [10]

Cc1ccc([N+](=O)[O-])cc1S(=O)(=O)O
inactive: [1] | [2] | [3] | [4] | [5] | [6] | [8] | [9] | [10]
active: [7] 163 µM

CCC(=O)Oc1ccc(/C(CC)=C(\CC)c2ccc(OC(=O)CC)cc2)cc1
active: [1] 25.9 µM | [4] 6.03 µM | [6] 11.6 µM
inactive: [2] | [3] | [5] | [7] | [8] | [9] | [10]

Cc1cc(C)c(C)cc1C
inactive: [1] | [2] | [3] | [4] | [5] | [6] | [7] | [8] | [9] | [10]

CCC(CO)CO
inactive: [1] | [2] | [3] | [4] | [5] | [6] | [7] | [8] | [9] | [10]

CC(CC=O)CCCC(C)(C)O (stereo not given)
inactive: [1] | [2] | [3] | [4] | [5] | [6] | [7] | [8] | [9] | [10]

CCCC(C)CCC(C)=O (stereo not given)
inactive: [1] | [2] | [3] | [4] | [5] | [6] | [7] | [8] | [9] | [10]

O=C1Nc2ccccc2C1(c1ccc(O)cc1)c1ccc(O)cc1
inactive: [2] | [8] | [9] | [10]
active: [1] 23.9 µM | [3] 136 µM | [4] 36.7 µM | [5] 166 µM | [6] 162 µM | [7] 44.8 µM

CC(C)=CCCC(C)C=O (stereo not given)
inactive: [1] | [2] | [3] | [4] | [5] | [6] | [7] | [8] | [9] | [10]

Cc1cc(C)c(C)c(O)c1
inactive: [1] | [2] | [3] | [4] | [5] | [6] | [7] | [8] | [9] | [10]

c1c[nH]cn1
inactive: [1] | [2] | [3] | [4] | [5] | [6] | [7] | [8] | [9] | [10]

Reference: PubChem BioAssay (EPA / NIEHS)
